{"source": "PubChem BioAssay AID1508600", "about": "(Functional Genomics Laboratory (NCATS/FGL), 2020)", "note": "The campaign covered roughly 53,000 sequences. About 3,700 (7%) were called active.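 How the source made its calls: active means gene knockdowns whose robust z-score for IL-1 alpha signal is at least 2 or at most -2, so actives lie on both sides; inactive means the rest.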 Shown is part of a subset that was picked to be rich in actives.", "data": [{"experiment": "Components of the Cytosolic LPS Sensing Pathway: Gene Identification via Genome-wide siRNA Screen;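 further: robust z of the log signal after scaling to non-targeting control siRNA wells of the plate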", "settings": "RAW264.7 macrophages, IL-1a HTRF, actives lie on both sides, screened at 100 nM (by protocol), cells primed 5 h with Pam3CSK4 first", "procedure,_shortened": "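Using IL-1a HTRF as read-out, the screen measured release from RAW264.7 cells after 48h siRNA knockdown (100 nM), 5 h Pam3CSK4 priming and 24 h cytosolic LipidA. Values were expressed relative to negative-control wells as robust z-scores.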", "values": [{"sequence": "GCCACAACUCCAGAUGCCUTT against Olfr937", "z-score": "-2.64 (active)"}, {"sequence": "GGUGGAUGCCUUGAAUAUGTT against 1700029P11Rik", "z-score": "-2.25 (active)"}, {"sequence": "CCUGAUCUUAAACAAAGAATT against 2610507B11Rik", "z-score": "-0.742 (inactive)"}, {"sequence": "GCAGAGCUAGCUGAAUUGCTT against Urb2", "z-score": "-0.156 (inactive)"}, {"sequence": "CCAACCUAAACAAUGCAUUTT against Actn4", "z-score": "-0.431 (inactive)"}, {"sequence": "GGAUACAGAGUAUUUCAAGTT against Rtkn", "z-score": "-1.01 (inactive)"}, {"sequence": "GCAAUUUUAGUUGGUGGAATT against Ddx24", "z-score": "-0.112 (inactive)"}, {"sequence": "CCAAUUGGAAUCCCAUUUUTT against Cd47", "z-score": "-0.273 (inactive)"}, {"sequence": "GGACUUGAAAUUAGCAAAATT against Arhgef3", "z-score": "-0.0218 (inactive)"}, {"sequence": "CCAGUACUCGUUUCACUUATT against Mrpl15", "z-score": "0.374 (inactive)"}, {"sequence": "CCUCACAAAGCACAAUAUCTT against Sntg1", "z-score": "-1.46 (inactive)"}, {"sequence": "GGUAGAGAGACUGUAAUUATT against Ppp2r1b", "z-score": "-0.598 (inactive)"}, {"sequence": "GCUUAUCAUCUCCAGACAGTT against Svop", "z-score": "-0.144 (inactive)"}, {"sequence": "GCACAAAUUUGGUAGUGUUTT against Nup50", "z-score": "-1.53 (inactive)"}, {"sequence": "GCUCCUCAUGAUAUUGGCCTT against Nagk", "z-score": "0.239 (inactive)"}, {"sequence": "GGUAGAAGUGAAAAAGAUATT against Bhmt", "z-score": "-0.386 (inactive)"}, {"sequence": "CGGGUAUCAUCGAUUAUGGTT against Tnfaip6", "z-score": "-0.356 (inactive)"}, {"sequence": "CGUAUUCCAUGGUUUCCUATT against Whrn", "z-score": "0.111 (inactive)"}, {"sequence": "GCCUGAGGAAUCGUGACAUTT against Olfr51", "z-score": "-1.58 (inactive)"}, {"sequence": "GCUAUGGGUAAACUUUUUGTT against Olfr354", "z-score": "0.905 (inactive)"}, {"sequence": "CGAUUUCAUCGAACACUUCTT against Ccnd1", "z-score": "1.37 (inactive)"}, {"sequence": "CCAGGAAGUUACAAUUCAATT against Ccpg1", "z-score": "0.181 (inactive)"}, {"sequence": "GCUCCAGAUGUUCAGAGCUTT against Fbxo9", "z-score": "-2.43 (active)"}, {"sequence": "GCUAUAGCGCGGAAAUGGATT against Dclk3", "z-score": "-0.531 (inactive)"}, {"sequence": "GGUGAACGAACAUUGGUAUTT against Sorbs3", "z-score": "-0.614 (inactive)"}, {"sequence": "GGAGACGAAUCCUUUCAGUTT against Mis12", "z-score": "0.476 (inactive)"}, {"sequence": "GCACUGUGAAUUUGUCAUUTT against Umps", "z-score": "1.22 (inactive)"}, {"sequence": "GGCCACAGAUCUUCUGGUGTT against Calml4", "z-score": "1.08 (inactive)"}, {"sequence": "GCUGGUCUAUGUGGAAAGGTT against Brap", "z-score": "2.32 (active)"}, {"sequence": "GGAUGUGACGCACACAUGUTT against Cdip1", "z-score": "1.11 (inactive)"}, {"sequence": "GGUGAUUGGGAAUUGAAAATT against F3", "z-score": "0.341 (inactive)"}, {"sequence": "CCAGAACGCGGAGCAAAUUTT against Sec63", "z-score": "2.13 (active)"}, {"sequence": "GGUACACUAUGAGGUCUGCTT against Traf2", "z-score": "2.07 (active)"}, {"sequence": "GGAAACAAAUGAGUGCCUGTT against Bloc1s5", "z-score": "2.02 (active)"}, {"sequence": "GCUGUUGGUCUGAUAGCUUTT against Hadhb", "z-score": "0.378 (inactive)"}, {"sequence": "CCCAACUCGGUUUUUUUCUTT against Olfr1037", "z-score": "0.827 (inactive)"}, {"sequence": "GCUAUAGAUUCCUCUGCCATT against Olfr1098", "z-score": "-0.525 (inactive)"}, {"sequence": "CCAGGAAUCAGUCUAUACUTT against Lrrc15", "z-score": "1.45 (inactive)"}, {"sequence": "CCUACAGAGUACAGAUUAUTT against Atp6v0d1", "z-score": "-0.228 (inactive)"}, {"sequence": "CCACCAUGACUGCAAAUGUTT against Olfr1469", "z-score": "-0.817 (inactive)"}, {"sequence": "GGUGGAGAGUGAACAACAATT against Tpr", "z-score": "-1.25 (inactive)"}, {"sequence": "GGACUGUGACAUAUUCUUUTT against Zfp54", "z-score": "2.74 (active)"}, {"sequence": "GGUCAAAGUCUAGGAGUUUTT against Spp1", "z-score": "2.56 (active)"}, {"sequence": "GGGUCUCUUGUGGUACAUCTT against Cln3", "z-score": "3.41 (active)"}, {"sequence": "CGUAGUACCCAUGAAUUACTT against Adora2a", "z-score": "4.87 (active)"}, {"sequence": "GCCUCUUCAAUCACAUUUATT against Atp6v0a4", "z-score": "3.27 (active)"}, {"sequence": "GGUGAACUUCUUUGGUGCATT against Hsd11b2", "z-score": "0.0519 (inactive)"}, {"sequence": "GGGAGACCGGCAAAAAAAATT against Pde1b", "z-score": "0.999 (inactive)"}, {"sequence": "GGAGCCCAGGAAGAUGACATT against Cyp2c54", "z-score": "-3.15 (active)"}, {"sequence": "GGCACAGAAGAAUGAGAGATT against Schip1", "z-score": "0.217 (inactive)"}, {"sequence": "GCAGGUUUAACAACUUACUTT against Dmgdh", "z-score": "3.07 (active)"}, {"sequence": "UGGUUGUGAUCAACAGAAUTT against Cyp2d12", "z-score": "-0.933 (inactive)"}, {"sequence": "GGAACUGUGUGUCUUCUCCTT against Kcns3", "z-score": "-1.78 (inactive)"}, {"sequence": "GGUCUACUUCUUUUUUACGTT against Sema4d", "z-score": "0.467 (inactive)"}, {"sequence": "GGUCCUACUUGUUCAUUGATT against Il1rl1", "z-score": "-0.802 (inactive)"}, {"sequence": "GGCAACUUAGGAGUUAGACTT against Pgam5", "z-score": "0.533 (inactive)"}, {"sequence": "GGAAUGGAUAAAAACAUUGTT against Tank", "z-score": "1.27 (inactive)"}, {"sequence": "GCGAACAACCACGUUUUUCTT against Ddx18", "z-score": "0.388 (inactive)"}, {"sequence": "GGACGAUUGCCAUAUGAACTT against Ice2", "z-score": "-0.99 (inactive)"}, {"sequence": "GCAGAAGCCUGUGGGAUCUTT against Tex43", "z-score": "-0.102 (inactive)"}, {"sequence": "GGGUUGCUUCAACUUUUAGTT against Mpp1", "z-score": "-0.346 (inactive)"}, {"sequence": "GCGGCCUUCGAAGAUAUUCTT against Pnliprp2", "z-score": "-0.144 (inactive)"}, {"sequence": "GGUGAAUACUUCAGAUACATT against Sult2b1", "z-score": "-0.362 (inactive)"}, {"sequence": "GCUAGAGGAGUUUCUAAACTT against Clu", "z-score": "0.0975 (inactive)"}, {"sequence": "GCUGGUUGUAGUAAAACAGTT against Resf1", "z-score": "-1.29 (inactive)"}, {"sequence": "GCGAUUAUUUCGCUUUGGATT against Pcdha12", "z-score": "-0.502 (inactive)"}, {"sequence": "GGUACUAAAGAAAUAUCCCTT against Sirt7", "z-score": "0.736 (inactive)"}, {"sequence": "GGGAGAGCUGGCUAAAUGATT against Sptbn4", "z-score": "-0.956 (inactive)"}, {"sequence": "GCCGGAAUCAAGAUUAUCATT against Foxm1", "z-score": "-2.04 (active)"}, {"sequence": "GGUUGUGCAACACAGCUCUTT against Olfr218", "z-score": "-2.31 (active)"}, {"sequence": "GGAUCCUAAAACUGAGGAATT against Crtc2", "z-score": "0.22 (inactive)"}, {"sequence": "CCUCUUUGGGACUAUAGACTT against Olfr1357", "z-score": "-0.378 (inactive)"}, {"sequence": "UCUCAUUGCAAUUCUGGGATT against Olfr675", "z-score": "0.566 (inactive)"}, {"sequence": "GCACUUUCCUAAUGGUCCUTT against Ifnab", "z-score": "0.104 (inactive)"}, {"sequence": "GGAGAACUGAAGAAUCCAATT against Med11", "z-score": "1.78 (inactive)"}, {"sequence": "GGCAGACAAUCAAUGAAAUTT against Padi4", "z-score": "-0.451 (inactive)"}, {"sequence": "CGAGAAGUGCUGACUCAAUTT against Map2k3os", "z-score": "0.563 (inactive)"}, {"sequence": "GCUACCUCUGACGACCAAGTT against Slc23a3", "z-score": "1.11 (inactive)"}, {"sequence": "GCAGGUUGAACGACAGCGUTT against Dph5", "z-score": "-0.349 (inactive)"}, {"sequence": "CAGGGCAAGGUGAUAUCUGTT against Olfr1411", "z-score": "-0.428 (inactive)"}, {"sequence": "GGGAAAUGGAAAGCAUUCUTT against Olfr374", "z-score": "1.41 (inactive)"}, {"sequence": "GGAUAAAGGAAUCUGAUCUTT against Unc80", "z-score": "-2.58 (active)"}, {"sequence": "AGGUCAAUAAAGAGUGUGATT against Fam25c", "z-score": "-1.66 (inactive)"}, {"sequence": "GGGUAUUUUACCACUACUUTT against Psg23", "z-score": "0.32 (inactive)"}, {"sequence": "GGUCGUAAGACAGUUGUCCTT against 4932438H23Rik", "z-score": "-0.715 (inactive)"}, {"sequence": "GCAGUAUGUAAACCCUUACTT against Olfr1463", "z-score": "0.558 (inactive)"}, {"sequence": "GGCCAAGAAACAUGCCCUATT against Pbx2", "z-score": "0.168 (inactive)"}, {"sequence": "GCUCUACCCAAUCAAGACCTT against Asb14", "z-score": "0.31 (inactive)"}, {"sequence": "GCACUGCAUAUUCCGCACUTT against Nubp2", "z-score": "1.4 (inactive)"}, {"sequence": "GGUCAUGGUCUGAGAUUCUTT against Txnl4a", "z-score": "-2.34 (active)"}, {"sequence": "GGAACUGUUUGACAGUGAGTT against Pex19", "z-score": "-0.811 (inactive)"}, {"sequence": "CCAUGUUUAUGGCACGCUGTT against Postn", "z-score": "0.536 (inactive)"}, {"sequence": "GGUGGAAUUUUCAACUUACTT against Nkx3-1", "z-score": "5.36 (active)"}, {"sequence": "GGACCUUCGUGAGAAUUUCTT against Mst1", "z-score": "0.521 (inactive)"}, {"sequence": "GGAGUAACAACACAACAUUTT against Mab21l1", "z-score": "1.43 (inactive)"}, {"sequence": "GGCUCUUCUCUCGUCCUUGTT against Nif3l1", "z-score": "0.213 (inactive)"}, {"sequence": "GGCUGCACAAACAUGGUUCTT against Pard6a", "z-score": "-0.146 (inactive)"}, {"sequence": "GGCCUGAGUAUAAAGUUAGTT against Wbp2", "z-score": "1.6 (inactive)"}, {"sequence": "CCCUUUAGCUUCCUAAUGUTT against Rhag", "z-score": "0.11 (inactive)"}, {"sequence": "GGCAGUAGUGAACAGAGACTT against Krt222", "z-score": "-0.199 (inactive)"}, {"sequence": "GGUCUUACCUUUUGAAAAATT against Mtbp", "z-score": "0.0999 (inactive)"}, {"sequence": "GGUCAAUGAACCAUCCCACTT against Padi6", "z-score": "-0.983 (inactive)"}, {"sequence": "CCUCAUGGUGAUGAUAUCCTT against Taar6", "z-score": "-1.35 (inactive)"}, {"sequence": "GGAUUUUAAACCUUAAGGUTT against Ssty1", "z-score": "0.49 (inactive)"}, {"sequence": "GGACAGAGUUUUCAUUUUGTT against Rptn", "z-score": "-1.51 (inactive)"}, {"sequence": "GCAUCAUGAACUCCUUUGUTT against H2bc1", "z-score": "-2.43 (active)"}, {"sequence": "CCCUAACUACUUCAUGAAUTT against Paip1", "z-score": "-2.11 (active)"}, {"sequence": "GGCUCUGGAUGAAGAACUUTT against Gfpt2", "z-score": "4.13 (active)"}]}]}
